The values below come from PubChem BioAssay.

Assay [1] has as its system Wnt5a (protein binding on small-molecule microarray). Put plainly: small molecules binding Wnt5a protein – biophysical, small-molecule microarray, 635/667 nm fluorescence, primary screen (AID 1142).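 Note: fluorescence read at 667 nm with signal to noise per printed feature.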 To be noted: 635 nm fluorescence, higher = more signal.
Assay [2] can be described thus: ATP-based viability of Huh7 replicon cells – cell-based, CellTiter-Glo luminescence, basal, 48 h, cytotoxicity control for HCV replication inhibitor project, primary screen (AID 1143).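 Note: Huh7 hepatoma cells carrying a hepatitis C replication reporter with no stimulus; test concentration not given here.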 The conditions noted are these: higher = more signal, called active from +8 up or from −8 down. For orientation: A replicon is a self-replicating genome or part of one, used to study replication in cells.

Assay [3] is described as follows: Pseudomonas biofilm growth suppression – PAO1 strain, BacTiter-Glo luminescence, LB-PBS, primary screen (AID 1144). The conditions noted are these: P. aeruginosa PAO1 biofilm, 12 h, higher = more signal.
The nature of assay [4]: basal CRE-LacZ reporter activity in PC12 – cell-based, unstimulated, primary screen (AID 1145). To be noted: no forskolin, luminescence, 4.5 h, higher = more signal, called active from +8 up or from −8 down.
A short description of assay [5]: forskolin-driven CRE-LacZ activity in PC12 – cell-based, CRE-LacZ reporter, forskolin-stimulated, primary screen (AID 1146).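 Note: PC12 cells with 6xCRE LacZ reporter stimulated by forskolin 10 µM; beta-galactosidase reporter signal reflecting CREB driven transcription.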 The conditions noted are these: luminescence, 4.5 h, higher = more signal, called active from +8 up or from −8 down.
In assay [6] the target is Streptavidin (Streptomyces avidinii) (UniProt P22629). Description: compounds binding control protein streptavidin – biophysical, small-molecule microarray, 635/667 nm fluorescence, artefact control for SMM compound annotation, primary screen (AID 1147).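 Note: signal reflects streptavidin binding to arrayed compounds as a control protein.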 To be noted: higher = more signal.
The nature of assay [7]: probe aInhba binding on compound microarray – biochemical, small-molecule microarray, 635/667 nm fluorescence, primary screen (AID 1148).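 Note: score merges 667nm spot fluorescence with signal-to-noise for antibody binding to printed compounds.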 To be noted: higher = more signal.
For assay [8], the target named is Torsin-1A (Homo sapiens) (UniProt O14656). Put plainly: TOR1A wild-type binding on microarray – cell lysate, small-molecule microarray, lysate, 635/667 nm, primary screen (AID 1149). The conditions noted are these: COS7 hTOR1A-WT lysate, 635 nm fluorescence, higher = more signal.
The target is the same in assay [9]. Put plainly: torsin A mutant lysate binding on microarrays – cell lysate, small-molecule microarray, COS7 lysate, 635/667 nm fluorescence, primary screen (AID 1150).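 Note: score pools 667 nm emission and signal to noise measuring lysate protein binding.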 The conditions noted are these: COS7 hTOR1A mutant lysate, 635 nm fluorescence, higher = more signal.
Assay [10] concerns Sonic hedgehog protein (Shh). Description: Sonic hedgehog microarray binding compounds – biochemical, small-molecule microarray, 635/667 nm fluorescence, primary screen (AID 1151).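 Note: Shh protein binding to compounds spotted on small-molecule microarray slides; score combines spot fluorescence intensity with signal-to-noise across triplicate slides.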 The conditions noted are these: 635 nm fluorescence, higher = more signal.
The nature of assay [11]: optical density shifts of acrAB sulA E. coli – strain DRC41, OD650, 48 h, E. coli filamentation inducer project, primary screen (AID 1152).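 Note: E. coli MC1000 strain DRC41 lacking acrAB efflux pump and sulA.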 To be noted: higher = more signal, called active from +8 up or from −8 down.
The nature of assay [12]: probe aLefty1 binding on compound microarray – biochemical, small-molecule microarray, 635/667 nm fluorescence, primary screen (AID 1153).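 Note: score merges spot fluorescence with signal-to-noise ratio from the scanned slide images.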 To be noted: higher = more signal.
A short description of assay [13]: plasmodial surface anion channel blockers, osmotic lysis – cell-based, P. falciparum Indochina, OD700, 1 h, primary screen (AID 1154). The conditions noted are these: P. falciparum Indochina infected RBC osmotic lysis, higher = more signal, called active from +8 up or from −8 down.
Assay [14] is described as follows: plasmodial surface anion channel blockers, osmotic lysis – cell-based, P. falciparum Indochina, OD700, 2 h, primary screen (AID 1155).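 Note: lysis reports solute entry through the parasite surface anion channel PSAC.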 To be noted: P. falciparum Indochina infected erythrocytes, higher = more signal, called active from +8 up or from −8 down.
Assay [15] can be described thus: changes in parasitized red cell lysis, either direction – P. falciparum Indochina, OD700, 3 h, PSAC antagonist project, primary screen (AID 1156). The conditions noted are these: P. falciparum-infected erythrocytes, osmotic lysis, higher = more signal, called active from +8 up or from −8 down.
Assay [16] in a line: plasmodial surface anion channel blockers, osmotic lysis – cell-based, P. falciparum Indochina, OD700, 18 h, primary screen (AID 1157). To be noted: P. falciparum Indochina infected erythrocytes, osmotic lysis OD700, 18 h; higher = more signal, called active from +8 up or from −8 down.
Assay [17] can be described thus: S6 kinase pathway phospho-S6 level changes – cell-based, A549, cytoblot, luminescence, serum-stimulated, primary screen (AID 1158).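 Note: serum-stimulated A549 lung adenocarcinoma cells; signal is phosphorylated S6 detected by cytoblot immunostaining with HRP secondary.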 To be noted: 5 h, higher = more signal.
Assay [18] has as its target NADPH oxidase 2 (Homo sapiens) (UniProt P04839). Put plainly: compounds shifting NOX2 Amplex Red fluorescence – cell-based, HEK293-NOX2, PMA-stimulated, NOX inhibitor project, primary screen (AID 1159). Note: test concentration not given here. The conditions noted are these: 45 min, higher = more signal, called active from +8 up or from −8 down.
The target in assay [19] is NADPH oxidase 4 (Homo sapiens) (UniProt Q9NPH5). Put plainly: compounds shifting NOX4 Amplex Red fluorescence – cell-based, HEK293-NOX4, tetracycline-induced, NOX inhibitor project, primary screen (AID 1160). The conditions noted are these: HEK293-NOX4, Amplex Red H2O2 fluorescence, 45 min; higher = more signal, called active from +8 up or from −8 down.
The target in assay [20] is NADPH oxidase 5 (Homo sapiens) (UniProt Q96PH1). Description: compounds shifting NOX5 Amplex Red fluorescence – cell-based, HEK293-NOX5, NOX inhibitor project, primary screen (AID 1161). The conditions noted are these: HEK293-NOX5, ionomycin, 45 min, higher = more signal.

Active and inactive are the calls of the source. Unless noted, the rule behind the calls is not given here.

NADPH oxidase 2 (Homo sapiens), sequence (P04839 whole entry, looked up): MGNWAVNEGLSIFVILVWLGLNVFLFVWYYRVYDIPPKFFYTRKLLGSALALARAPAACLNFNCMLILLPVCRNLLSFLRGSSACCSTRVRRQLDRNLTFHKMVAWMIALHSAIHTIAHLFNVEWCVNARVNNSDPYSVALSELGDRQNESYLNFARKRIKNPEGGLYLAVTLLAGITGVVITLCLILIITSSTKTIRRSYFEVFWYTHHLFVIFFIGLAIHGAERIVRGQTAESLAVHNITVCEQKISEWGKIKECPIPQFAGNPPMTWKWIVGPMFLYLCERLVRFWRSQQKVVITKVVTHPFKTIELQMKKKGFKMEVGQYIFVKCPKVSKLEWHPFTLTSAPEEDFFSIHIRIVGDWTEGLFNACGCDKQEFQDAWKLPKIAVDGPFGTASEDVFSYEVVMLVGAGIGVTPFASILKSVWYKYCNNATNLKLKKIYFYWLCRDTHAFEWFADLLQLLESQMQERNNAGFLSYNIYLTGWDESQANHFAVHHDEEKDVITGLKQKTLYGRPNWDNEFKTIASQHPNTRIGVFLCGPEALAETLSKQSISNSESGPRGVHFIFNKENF
NADPH oxidase 4 (Homo sapiens), sequence (Q9NPH5 whole entry, looked up): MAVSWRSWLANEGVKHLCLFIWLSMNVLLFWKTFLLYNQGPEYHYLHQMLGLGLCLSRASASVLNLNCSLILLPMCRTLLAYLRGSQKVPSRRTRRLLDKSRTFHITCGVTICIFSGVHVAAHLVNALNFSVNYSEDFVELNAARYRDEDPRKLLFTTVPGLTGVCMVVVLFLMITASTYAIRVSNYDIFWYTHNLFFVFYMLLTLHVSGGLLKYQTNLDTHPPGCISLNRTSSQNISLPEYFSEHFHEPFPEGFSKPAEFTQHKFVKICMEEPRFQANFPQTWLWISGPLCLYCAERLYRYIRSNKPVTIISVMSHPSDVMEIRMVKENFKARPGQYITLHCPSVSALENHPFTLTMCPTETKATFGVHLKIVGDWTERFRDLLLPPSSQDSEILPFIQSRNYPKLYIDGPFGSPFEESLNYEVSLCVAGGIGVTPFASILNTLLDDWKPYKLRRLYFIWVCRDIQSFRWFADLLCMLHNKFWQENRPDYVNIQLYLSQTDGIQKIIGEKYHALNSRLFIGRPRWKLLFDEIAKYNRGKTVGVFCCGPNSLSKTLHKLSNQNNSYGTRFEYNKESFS
Torsin-1A (Homo sapiens), sequence (O14656 whole entry, looked up): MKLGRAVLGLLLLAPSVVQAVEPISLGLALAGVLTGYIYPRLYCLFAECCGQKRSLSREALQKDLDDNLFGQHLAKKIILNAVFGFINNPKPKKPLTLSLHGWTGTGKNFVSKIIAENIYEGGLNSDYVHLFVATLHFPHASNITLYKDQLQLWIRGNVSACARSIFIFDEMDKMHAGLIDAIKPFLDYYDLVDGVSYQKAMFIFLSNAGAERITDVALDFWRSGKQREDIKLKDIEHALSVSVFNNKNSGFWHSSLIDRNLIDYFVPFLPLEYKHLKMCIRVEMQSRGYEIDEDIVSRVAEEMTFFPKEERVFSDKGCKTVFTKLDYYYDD
NADPH oxidase 5 (Homo sapiens), sequence (Q96PH1 whole entry, looked up): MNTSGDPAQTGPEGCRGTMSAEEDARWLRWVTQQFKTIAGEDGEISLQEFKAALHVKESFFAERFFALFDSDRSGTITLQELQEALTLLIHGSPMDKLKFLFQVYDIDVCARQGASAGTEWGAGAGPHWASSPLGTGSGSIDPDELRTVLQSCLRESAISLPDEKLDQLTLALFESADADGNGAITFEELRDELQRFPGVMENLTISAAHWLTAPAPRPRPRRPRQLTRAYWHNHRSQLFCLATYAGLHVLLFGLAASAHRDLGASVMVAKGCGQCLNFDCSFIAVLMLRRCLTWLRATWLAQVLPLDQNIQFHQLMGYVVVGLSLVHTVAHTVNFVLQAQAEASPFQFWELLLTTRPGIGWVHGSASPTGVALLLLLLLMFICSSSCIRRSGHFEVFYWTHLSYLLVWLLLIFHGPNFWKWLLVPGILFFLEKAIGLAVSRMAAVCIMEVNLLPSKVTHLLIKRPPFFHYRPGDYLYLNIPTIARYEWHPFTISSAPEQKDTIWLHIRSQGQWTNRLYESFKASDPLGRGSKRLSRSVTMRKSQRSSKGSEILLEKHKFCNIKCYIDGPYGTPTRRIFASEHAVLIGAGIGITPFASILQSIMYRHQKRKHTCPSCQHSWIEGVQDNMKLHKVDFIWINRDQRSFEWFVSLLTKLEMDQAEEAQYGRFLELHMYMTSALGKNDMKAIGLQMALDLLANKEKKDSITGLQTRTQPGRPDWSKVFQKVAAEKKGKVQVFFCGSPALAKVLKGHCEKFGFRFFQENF
Streptavidin (Streptomyces avidinii), sequence (P22629 whole entry, looked up): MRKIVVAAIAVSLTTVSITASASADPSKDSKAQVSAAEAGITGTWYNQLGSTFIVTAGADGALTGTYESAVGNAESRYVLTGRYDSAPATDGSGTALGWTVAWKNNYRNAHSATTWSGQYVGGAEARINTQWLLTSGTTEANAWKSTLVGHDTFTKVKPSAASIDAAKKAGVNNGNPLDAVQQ

As to `CON=C(C)CCN1CCc2nc(-c3ccccc3)c(-c3ccccc3)cc2C1`, the composite z-score in assay [1] is -0.0635; in [6], 1.33; in assay [7], -0.05; with Torsin-1A (Homo sapiens) [8] it was 0.254; in the assay with Torsin-1A (Homo sapiens) [9], 0.007; in [10], 0.872. For the same compound, the composite z-score in assay [12] was -0.0303. Moreover, the z-score is -4.2 (inactive) in assay [2]; -0.925 (inactive) in assay [3]; 2.22 (inactive) in assay [4]; -0.55 (inactive) in [5]; -0.944 (inactive) in assay [11]; 3.74 (inactive) in assay [13]. Also, the z-score is 1.17 (inactive) in assay [14]; 1.69 (inactive) in [15]; 0.808 (inactive) in assay [16]; -0.0181 in assay [17]; -6.35 (inactive) in assay [18]; -2.6 (inactive) in [19]. Moreover, in [20], the z-score is -6.68.
Take `O=C1C=C[C@@H](O)[C@@H]2[C@@H]3C(=O)N(c4cccc(Oc5ccccc5)c4)C(=O)[C@@H]3CC[C@@H]12`: the composite z-score in assay [1] is -0.136; in [6], 0.061; in [7] it was -0.128; in the assay with Torsin-1A (Homo sapiens) [8], 0.96; in the assay with Torsin-1A (Homo sapiens) [9], -0.118; in [10] it was 0.64. In assay [12], this compound had a composite z-score of -0.103. The z-score is -3.63 (inactive) in [2]; -0.743 (inactive) in assay [3]; 1.43 (inactive) in [4]; -0.358 (inactive) in assay [5]; -1.65 (inactive) in assay [11]; 0.641 (inactive) in [13]. The z-score in assay [14] was -0.158 (inactive); in assay [15], -0.441 (inactive); in assay [16], -1.07 (inactive); in assay [17] it was 0.249; in assay [18], 0.472 (inactive); in [19], -0.433 (inactive). In addition, the z-score in [20] is 0.283.
As to `COc1cccc([C@H](O)Cn2cc(-c3ccc(CON=C(C)C)cc3)nn2)c1`, the composite z-score was -0.0033 in [1]; -0.207 in assay [6]; 0.0082 in assay [7]; 0.0944 in the assay with Torsin-1A (Homo sapiens) [8]; 0.271 with Torsin-1A (Homo sapiens) [9]; -0.348 in [10]. The compound further displayed a composite z-score in assay [12] of -0.103. The z-score was -0.385 (inactive) in assay [2]; -0.24 (inactive) in assay [3]; 1.55 (inactive) in [4]; -0.222 (inactive) in assay [5]; 0.697 (inactive) in assay [11]; 25.6 (active) in assay [13]. In addition, the z-score in assay [14] is 12.2 (active); in assay [15], 0.99 (inactive); in assay [16] it was 1.54 (inactive); in [17] it was -1.07; in assay [18], 0.0342 (inactive); in assay [19], -0.0373 (inactive). In addition, the z-score in [20] was -0.169.
Regarding `O=C1[C@H]2[C@H]3[C@H](O)[C@H](O)CC(=NOCc4ccccc4)[C@H]3CC[C@H]2C(=O)N1C1CCCCC1`, the composite z-score was -0.0056 in [1]; 0.457 in assay [6]; -0.0917 in assay [7]; 0.161 with Torsin-1A (Homo sapiens) [8]; 1.03 with Torsin-1A (Homo sapiens) [9]; 0.449 in assay [10]. Further, the composite z-score in assay [12] is -0.0222. The z-score in assay [2] was -1.79 (inactive); in [3], 0.415 (inactive); in assay [4] it was 0.52 (inactive); in [5], -0.262 (inactive); in assay [11], -0.135 (inactive); in assay [13], 21.3 (active). In addition, the z-score in assay [14] was 2.36 (inactive); in assay [15], 0.43 (inactive); in assay [16], 0.842 (inactive); in [17] it was -0.441; in assay [18], -0.622 (inactive); in assay [19], -1.09 (inactive). For the same compound, the z-score in [20] was -4.07.
On to `CCOC(=O)[C@H](CC(C)C)NC(=O)CCC1CC(OC(=O)NCc2ccc3c(c2)OCO3)CC2(CCCC(COC(=O)NCc3ccccc3)O2)O1` (stereo not given in full), for which the composite z-score is -0.0368 in assay [1]; 0.324 in assay [6]; 0.0712 in [7]; 0.288 with Torsin-1A (Homo sapiens) [8]; 0.245 with Torsin-1A (Homo sapiens) [9]; 1.84 in [10]. In addition, in assay [12], the composite z-score is 0.0004. Moreover, the z-score is -0.72 (inactive) in assay [2]; 0.0377 (inactive) in assay [3]; -0.437 (inactive) in assay [4]; -0.256 (inactive) in assay [5]; -0.729 (inactive) in [11]; 7.67 (inactive) in [13]. Moreover, the z-score was 0.795 (inactive) in assay [14]; -0.626 (inactive) in assay [15]; 0.297 (inactive) in assay [16]; -0.251 in assay [17]; -0.398 (inactive) in assay [18]; 0.47 (inactive) in [19]. Also, the z-score in [20] is 0.202.
Consider `CN1CCc2nc(-c3ccccc3)c(-c3ccccc3)cc2C1`, for which the composite z-score was 0.0321 in assay [1]; 0.0666 in [6]; -0.176 in assay [7]; 0.214 with Torsin-1A (Homo sapiens) [8]; 0.539 with Torsin-1A (Homo sapiens) [9]; 0.464 in assay [10]. The composite z-score in [12] is -0.0748. For the same compound, the z-score in assay [2] was 0.55 (inactive); in [3], 0.99 (inactive); in assay [4], 1.65 (inactive); in assay [5], 0.0655 (inactive); in assay [11], 0.67 (inactive); in assay [13], 0.296 (inactive). For the same compound, the z-score in [14] is -0.0787 (inactive); in [15], 0.406 (inactive); in assay [16], -0.021 (inactive); in [17], -0.76; in assay [18], -0.512 (inactive); in assay [19], -0.0205 (inactive). Also, the z-score in assay [20] is -0.409.
